Source: PubChem
Only some compounds are listed: those with a hit (about 1.9% of all), similar ones and a draw of the others.
LYPLA1 inh: blocks human lysophospholipase 1, a PME1 counter-screen. O75608. recombinant LYPLA1, FP-Rh probe fluorescence polarization. inhibition, % at 5.9 µM. 0.16% of 320,000 active. AID 2174;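 active = inhibition above the mean of all tested compounds plus 3 SD, set per campaign, cut at about 14% in these data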;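 note: inhibitors block serine hydrolase probe labeling of LYPLA1 so polarization falls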
GSTO1 inh: counter-screen for RBBP9 inhibitors: inhibitors of human GSTO1. P78417. recombinant GSTO1, activity-based probe fluorescence polarization. inhibition, % at 5.96 µM. 1.1% of 300,000 active. AID 1974;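 active = inhibition above the campaign mean inhibition plus 3 SD, cut at about 35% in these data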
PREPL inh: inhibitors of human prolyl oligopeptidase-like enzyme PREPL; Q4J6C6; recombinant PREPL, fluorescence polarization activity-based probe; inhibition, % at 5.96 µM; 0.68% of 320,000 active; AID 2751; in the data active = inhibition above about 43%
Fam108B inh: Fam108B inhibition, counter-screen for RBBP9 inhibitors | recombinant Fam108B, FP-Rh probe fluorescence polarization | inhibition, % at 9.51 µM | 0.33% of 300,000 active;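 active = inhibition above the screen mean inhibition plus 3 SD, computed separately per campaign, cut at about 18% in these data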;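 note: inhibitors lower polarization as less probe binds the enzyme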
LYPLA2 inh: LYPLA2 (human) inhibition in PME1 counter-screen | O95372 | recombinant LYPLA2, FP-Rh probe fluorescence polarization | inhibition, % at 5.9 µM | 0.38% of 320,000 active;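 active = inhibition above the screen-wide mean plus 3 SD, limit set per campaign, cut at about 26% in these data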
Target sequence (O95372 whole entry, looked up): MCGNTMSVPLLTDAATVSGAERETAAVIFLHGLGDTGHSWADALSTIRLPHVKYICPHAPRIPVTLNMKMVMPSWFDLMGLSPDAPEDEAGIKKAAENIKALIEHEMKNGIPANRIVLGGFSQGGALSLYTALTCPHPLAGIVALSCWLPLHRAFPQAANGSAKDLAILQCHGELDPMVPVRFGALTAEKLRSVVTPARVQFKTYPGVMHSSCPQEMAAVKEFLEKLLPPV
PME-1 primary: PME-1 (human) inhibition; 0.53% of 320,000 active; inhibition, % at 5.9 µM; Q9Y570; recombinant PME-1, FP-Rh probe fluorescence polarization; AID 2130;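 active = inhibition above the campaign mean of all compounds plus 3 SD, cut at about 26% in these data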;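 note: competitive labeling of PME-1 active site by serine hydrolase directed probe; inhibitors block probe labeling so polarization falls and inhibition rises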
Target sequence (Q9Y570 whole entry, looked up): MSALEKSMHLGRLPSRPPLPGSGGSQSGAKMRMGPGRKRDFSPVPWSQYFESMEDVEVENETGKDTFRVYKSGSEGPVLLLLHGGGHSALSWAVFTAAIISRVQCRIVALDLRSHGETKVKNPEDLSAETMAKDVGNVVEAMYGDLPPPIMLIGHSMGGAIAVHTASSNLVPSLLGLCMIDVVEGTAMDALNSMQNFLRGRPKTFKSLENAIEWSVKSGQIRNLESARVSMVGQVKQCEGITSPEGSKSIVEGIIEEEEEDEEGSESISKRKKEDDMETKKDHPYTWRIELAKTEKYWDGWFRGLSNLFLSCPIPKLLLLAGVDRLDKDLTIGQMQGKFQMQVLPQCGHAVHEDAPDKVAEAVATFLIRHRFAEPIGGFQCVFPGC
Large screens that a line does not name were inactive.

Cc1[nH][nH]c(=O)c1C(c1ccc(-c2ccc(Cl)c(Cl)c2)o1)c1c(C)[nH][nH]c1=O	GSTO1 inh 35
COc1ccc(NC(=O)CCC(=O)OCc2ccc([N+](=O)[O-])cc2)cc1	none
CC(=O)NCCc1ccc(S(=O)(=O)N2CCN(c3nc(-c4ccccc4)c(C)s3)CC2)cc1	none
COc1cccc(C(=O)Oc2ccc(/C=N/Nc3ccc(C(=O)O)cc3)cc2OC)c1	PME-1 primary 31.7
COC/C=C/C1=CC2=CC(=O)C(C)(OC(=O)c3ccco3)C(=O)C2=CO1 (stereo not given)	GSTO1 inh 36
CC(=O)Nc1ccc(OCC(O)Cn2c3ccccc3c3ccccc32)c(C)c1 (stereo not given)	PREPL inh 45
O=C(NCc1ccccc1)NC12CC3CC(CC(C3)C1)C2	GSTO1 inh 35
Oc1ccc(O)c(Cc2nc3ccccc3[nH]2)c1	GSTO1 inh 70
CCCCOc1ccc(C(=O)N2CCN(c3ncccn3)CC2)cc1	none
Cc1nn(-c2ccccc2)c2c1C1(C(=O)N(C)c3ccccc31)C(C#N)=C(N)O2 (stereo not given)	GSTO1 inh 37.2
Fc1cccc(Cl)c1CNc1ccc(N2CCCC2)cc1	GSTO1 inh 37
O=C(CN1CCN(S(=O)(=O)c2ccc(F)c(Cl)c2)CC1)N1CCOCC1	none (no result: GSTO1 inh, Fam108B inh)
COc1ccc(C(C[N+](=O)[O-])c2c(C)cc3ccccn23)cc1 (stereo not given)	none
O=C(NC1CCCCC1)C(c1cccnc1)N(C(=O)CCl)c1cccc(Cl)c1 (stereo not given)	GSTO1 inh 96.2
CCCNC(=O)COC(=O)c1ccccc1C(=O)c1ccc(Cl)c([N+](=O)[O-])c1	none
CCOC(=O)Oc1ccc2c(=O)c(Oc3cccc(C)c3)coc2c1	PREPL inh 65
O=[N+]([O-])c1ccc(Nc2nc(N/N=C/c3cccc(F)c3)nc(N3CCCC3)n2)cc1	PREPL inh 47
CCOc1ncccc1C(=O)N1CCN(c2cc(Cl)ccc2C)CC1	LYPLA2 inh 28
COc1ccc(OC)c(NC(=O)Nc2nnc(N3CCC(C)CC3)s2)c1	PME-1 primary 29
CS(=O)(=O)c1ccc(CNC(=O)C2(C(F)(F)F)C/C(=C/CCO)CCCO2)cc1 (stereo not given)	none
O=c1c2ccccc2nc(N/N=C/c2ccc(O)cc2)n1O	none
O=C(OCc1ccccc1)Oc1cncc(C(=O)O)c1	GSTO1 inh 35.2
COC(=O)CCCC1=CC2=C(c3ccccc3)C(=O)C(C)(OC(=O)C3CCCC3)C(=O)C2=CN1Cc1ccco1 (stereo not given)	none
COc1cccc(/C=N/NC(=O)c2ccc3nc[nH]c3c2)c1O	none
CC(=O)Nc1ccc(Nc2nc(C)c([N+](=O)[O-])c(Nc3ccccc3)n2)cc1	PME-1 primary 30.0
COc1ccc2nc(N3CCC(O)CC3)c(C#N)cc2c1	GSTO1 inh 36.2
O=C(CSc1ccc2ccccc2c1)NCCc1ccc(O)c(O)c1	GSTO1 inh 52.4
Cc1ccc([N+](=O)[O-])cc1-c1[nH]c(-c2ccc(O)c(O)c2)nc1-c1ccccc1	none
CCc1cc(=O)oc2cc(C)cc(OCC(=O)NCC(O)c3ccccc3)c12 (stereo not given)	none
COc1ccccc1C(=O)NC(=S)Nc1cccc2cc(O)ccc12	PME-1 primary 30.9
Cc1[nH]c2ccccc2c1/C=N/NC(=O)c1cc(-c2ccncc2)nc2ccccc12	PME-1 primary 26.5
CC1=NN(c2ccc(C(=O)O)c(N)c2)C(=O)C1	GSTO1 inh 63
COC(=O)c1ccc(C2Nc3cccc4cccc(c34)N2)cc1	PME-1 primary 52
O=C(O)c1ccc(-c2ccc(/C=N/Nc3ccc([N+](=O)[O-])cc3)o2)cc1	PME-1 primary 47
CCc1ccc(-c2ccc(SCC(=O)Nc3nnc(C)s3)nn2)cc1	GSTO1 inh 35.6
Cc1[nH][nH]c(=O)c1C(c1ccc(-c2ccc(F)cc2)o1)c1c(C)[nH][nH]c1=O	GSTO1 inh 52
COc1ccccc1NC(=O)COC(=O)c1oc2ccccc2c1C	none
CC(=O)NC(c1cccs1)c1cc([N+](=O)[O-])c2cccnc2c1O (stereo not given)	PME-1 primary 34.0
CC1CCCN(C(=O)C2CCN(c3nc(-c4ccccc4)nc4c3CCC4)CC2)C1 (stereo not given)	none
COc1cc(NC(=O)CN2CCCCC2)c(C)cc1[N+](=O)[O-]	none
N#C/C(=C\c1ccc([N+](=O)[O-])o1)c1nc2ccccc2[nH]1	none
Cc1ccc(C(=O)COC(=O)CNC(=O)c2ccccc2)s1	none (no result: GSTO1 inh, Fam108B inh)
CC(C)(C)OC(=O)C[C@@H]1C/C=C\C[C@H](CC(=O)N(CCO)Cc2ccccc2)C(=O)N2CCC[C@H]2COC1=O	none (no result: LYPLA1 inh, GSTO1 inh, Fam108B inh, LYPLA2 inh, PME-1 primary)
COc1ccc(Cn2c(SCC#N)nc3ccc(N4CCOCC4)cc3c2=O)cc1	PREPL inh 71
O=C(NNC(=O)c1cc(Cl)ccc1O)c1cccc(S(=O)(=O)N2CCOCC2)c1	GSTO1 inh 37
Cc1ccsc1/C=C1/C(=O)NN(c2ccccc2)C1=O	none
N#C/C(=C\c1cccs1)c1nc2ccccc2[nH]1	none
O=C(CNc1cccc2ccccc12)N/N=C/C=C/c1ccco1	PME-1 primary 74
COC(=O)c1ccc(Sc2ccccc2NS(=O)(=O)c2ccc(C)cc2)nc1	PME-1 primary 29
S=C(NNc1ccnc2cc(Cl)ccc12)Nc1ccc(Cl)cc1Cl	none
COc1cc(N)c(C(=O)c2nccc3cc(OC)c(OC)cc23)cc1OC	none
COc1ccc(C2/C=C\CN(C(=O)Nc3ccc(C(F)(F)F)cc3)CC(=O)N2Cc2ccc(F)cc2)cc1 (stereo not given)	none
O=C1NN(c2ccc(Cl)c(Cl)c2)C(=O)/C1=C/c1cccc(OC(=O)c2cccs2)c1	PME-1 primary 37.0
Nc1nc(-c2ccccc2)c(N=Nc2cccc3ccccc23)s1	none
Cc1ccsc1/C=N/n1c(-c2cc(-c3ccccc3)n[nH]2)n[nH]c1=S	PME-1 primary 35.4
Cc1[nH]c2ccccc2c1CCNC(=O)c1ccc2c(c1[N+](=O)[O-])C(=O)c1ccccc1C2=O	PME-1 primary 30.1
Cc1ccc(NC(=O)CN2C(=O)NC3(CCCC3)C2=O)c(Cl)c1	none
O=C(OCn1ncc(Br)c(Br)c1=O)c1ccc(F)cc1	GSTO1 inh 36
COc1ccc(O)c(/C=N/NC(=S)Nc2cccnc2)c1	none
CCc1ccc(N2C(=O)CC(NNc3nc4ccccc4s3)C2=O)cc1 (stereo not given)	GSTO1 inh 37.6
COc1ccc(C(C[N+](=O)[O-])c2c(C)[nH]n(-c3ccccc3)c2=O)cc1 (stereo not given)	GSTO1 inh 82.3
Cc1ccccc1OCCn1cc(C(=S)N2CCN(C)CC2)c2ccccc21	PREPL inh 58.5
Cc1c(CC(=O)O)c(=O)oc2c(C)c(OCc3ccccc3Br)ccc12	none
O=C(O)c1[nH]c2ccccc2c1C(c1cc(Cl)cc([N+](=O)[O-])c1O)c1c(C(=O)O)[nH]c2ccccc12	GSTO1 inh 73.8
O=C(CCCO)NNc1c2ccccc2nc2ccccc12	none
